Test results: PubChem BioAssay
Unmarked numbers belong to inactive results. How the calls were made is not given here.

assay: blockers of DNA damage checkpoint Chk1 activation – imaging, HeLa, hydroxyurea, phospho-Chk1 nuclear intensity, primary screen (AID 1187); conditions: hydroxyurea-induced phospho-Chk1 immunofluorescence imaging, higher = more signal; further: test concentration not given here

Row | Structure (SMILES) | z-score
1 | COCCOC(=O)N1C(=O)[C@@]2(c3cc(C#CCCO)ccc31)[C@H](c1ccc(OCCO)cc1)N1[C@H](c3ccccc3)[C@H](c3ccccc3)OC(=O)[C@H]1[C@@H]2C(=O)N1CCc2cc(OC)c(OC)cc2C1 | 0.0256
2 | O=C1c2ccccc2C(=O)C2CC([C@H]3Oc4ccccc4S(=O)(=O)N4CCC[C@@H]34)=CCC12 (stereo not given in full) | -0.063
3 | O=[N+]([O-])c1ccc(C[n+]2ccc(-c3ccc(CO)cc3)cc2)o1 | 0.657
4 | Cc1ccc(F)cc1S(=O)(=O)N[C@@H]1CCN(C(=O)c2ccc(OC(C)C)cc2)C1 | -0.303
5 | COCCOC(=O)N1C(=O)[C@@]2(c3cc(C#CCNC(N)=O)ccc31)[C@H](c1ccc(OCCO)cc1)N1[C@H](c3ccccc3)[C@H](c3ccccc3)OC(=O)[C@H]1[C@@H]2C(=O)N1CCN(c2ncccn2)CC1 | -0.434
6 | COCCCNC(=O)[C@]1(CCS(=O)(=O)c2ccccc2)N=C(c2ccc(OCCCO)cc2)O[C@@H]1c1ccccc1 | -0.42
7 | O=C1O[C@H](c2ccccc2)[C@H](c2ccccc2)N2[C@H]1[C@@H](C(=O)N1CCCCCCC1)[C@]1(C(=O)Nc3ccccc31)[C@H]2c1ccc(O)cc1 | 0.725
8 | CN(C)C(=O)[C@]1(Cc2ccccc2N=[N+]=[N-])N=C(c2ccc(OCCCO)cc2)O[C@@H]1c1ccccc1CN=[N+]=[N-] | 0.269
9 | CCOC(=O)C[C@H]1[C@H](OC(=O)Cc2ccc3c(c2)OCO3)[C@@H](NC(=O)c2ccccc2)c2cc(OCCCO)ccc2N1C(=O)c1ccccc1 | -0.342
10 | CCCc1cc2c(n1Cc1ccc(OC)cc1)C(C)C1CN(C(=O)c3ccccc3)C(C)(C(=O)OC)C21 (stereo not given) | 0.396
11 | COC(=O)[C@@]1(Cc2ccc(OC)cc2)[C@H]2c3cc(C(=O)N(C)C)n(CCF)c3C[C@H]2CN1C(=O)c1ccccc1 | -0.241
12 | C[N+](C)(C)CCCCCCNC(=O)[C@@H]1C[C@@H]2C(=O)NCC(=O)N2[C@@H]1c1ccc(O)cc1 | 0.992
13 | COCC(=C=CC[C@@H](O)c1ccccc1OCCO)C[C@@H](O)COCc1ccccc1 | -0.978
14 | CC(C)=CCCC(C)=CC(O)C1C=CC2C(=O)N(c3ccccc3)C(=O)C2N1Nc1ccc([N+](=O)[O-])cc1 (stereo not given) | -0.178
15 | COC(=O)[C@@]1(Cc2ccccc2)[C@H]2c3cc(C(=O)N(C)C)n(Cc4ccccn4)c3C[C@H]2CN1C(=O)c1ccccc1 | 0.295
16 | COCCOC(=O)N1C(=O)[C@@]2(c3cc(C#CC4(O)CCCCCC4)ccc31)[C@H](C(=O)N1CCc3cc(OC)c(OC)cc3C1)[C@H]1C(=O)O[C@H](c3ccccc3)[C@H](c3ccccc3)N1[C@@H]2c1ccccc1OCCO | 1.13
17 | C=CCN1C(=O)[C@@]2(O[C@@H](CCn3cc([C@H](O)c4ccccc4)nn3)[C@H]([Si](C)(C)c3ccc(OC)cc3)[C@H]2C)c2cc(NC(=O)c3ccc(OC)cc3)ccc21 | -0.338
18 | C#CCNS(=O)(=O)N(C)C | 0.0602

Row | Structure (SMILES) | z-score
19 | O=C(O)[C@@]1(Cc2ccccc2)COC(c2ccc(OCCCO)cc2)=N1 | 0.204
20 | COc1ccc([Si](C)(C)[C@@H]2[C@@H](CCO)O[C@]3(C(=O)N(Cc4ccccc4)c4ccc(N5CCCCC5=O)cc43)[C@H]2C)cc1 | -1.73
21 | CC1CC/C=C\[C@H]2OC34C=CCN(Cc5ccccc5)C(=O)[C@H]3N(CCO)C(=O)[C@@H]4C2C(=O)O1 (stereo not given in full) | -0.466
22 | C=C(COC)C(=O)CC[C@H](OC(=O)c1ccccc1-c1ccccc1C(=O)O)c1ccc(CO)o1 | -0.37
23 | C=CC[C@@]1(C(=O)NCCN2CCOCC2)N=C(c2ccc(OCCCO)cc2)O[C@@H]1c1ccccc1 | 0.0737
24 | CC(C)(C)OC(=O)CC[C@@]1(C(=O)N2CCCCC2)N=C(c2ccc(OCCCO)cc2)O[C@@H]1c1ccccc1CN=[N+]=[N-] | -0.038
25 | C=CCOC(=O)[C@H]1[C@@H]2C(=O)O[C@@H](c3ccccc3)[C@@H](c3ccccc3)N2[C@@H](c2ccc(OCCOC(=O)[C@H]3C[C@H]4C(=O)N[C@@H](CCCCN(C)C)C(=O)N4[C@H]3c3ccc(O)cc3)cc2)[C@]12C(=O)Nc1ccccc12 | -0.308
26 | COc1cc(C(O)C2C=CC3C(=O)N(C)C(=O)C3N2NC(=O)OC(C)(C)C)cc(OC)c1OC (stereo not given) | 0.571
27 | CC(=O)NCCCC[C@@H]1NC(=O)[C@H]2C[C@@H](C(=O)NCCCCCN)[C@@H](c3cccc(OCCO)c3)N2C1=O | -0.661
28 | CC(C)C[C@@H]1NC(=O)[C@@]23C(=O)N[C@@H](Cc4ccccc4)C2[C@H](C)[C@@]2(C)O[C@H]2C3/C=C/C/C=C\CNC(=O)[C@@H]2CCCN2C1=O (stereo not given in full) | 0.275
29 | CC1C=C(CCCO)C=C(C(=O)OCCS(C)(=O)=O)C(C(=O)OCCS(C)(=O)=O)=CN1Cc1cccc(OC(F)(F)F)c1 (stereo not given) | 0.397
30 | CCOC(=O)C1=CC[C@@H](c2ccccc2)N(S(=O)(=O)c2ccc(C)cc2)[C@H]1C=C(C)C | 0.0493
31 | CC1CC/C=C\[C@H]2OC34C=CCN(c5ccc(Cl)cc5)C(=O)[C@H]3N(C(CO)C(C)C)C(=O)[C@]4(C)C2C(=O)O1 (stereo not given in full) | -0.512
32 | COC(=O)[C@@]1(Cc2ccc(OC)cc2)[C@H]2c3cc(C(=O)N(C)C)n(Cc4cc(C)n(C)n4)c3C[C@H]2CN1C(=O)c1ccccc1 | 0.263
33 | COC(=O)[C@@]1(Cc2ccccc2)[C@H]2c3cc(C(=O)N(C)C)n(Cc4ccc(O)c(OC)c4)c3C[C@H]2CN1C(=O)c1ccccc1 | -0.0257
34 | COc1ccc(C#Cc2ccc3c(c2)[C@]2(C(=O)N3)[C@H](c3ccc(OCCO)cc3)N3[C@H](c4ccccc4)[C@H](c4ccccc4)OC(=O)[C@H]3[C@@H]2C(=O)N2CCN(c3ncccn3)CC2)cc1 | -0.0676
35 | O=C1CSC(c2cccc([N+](=O)[O-])c2)N1c1ccccc1 (stereo not given) | -0.174
